Assay results from PubChem BioAssay (NCATS).
Inconclusive results are not listed. Activity calls are given as the source filed them. Calls follow the shape of the dose curve; as a rule, active = well fitted curve in the direction sought with a large enough effect; inconclusive = small, poorly fitted or top-dose-only effect, or another doubt; inactive = no such curve, though single readings can be large; an effect the other way counts as inactive or inconclusive.

Assays:
[1] = Cellular Toxicity (caspase-3) Mesangial (AID 660); details: mesangial cells, normalized: DMSO 0%, 100 µM tamoxifen 100%; at 91.7 µM (top of the series);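 also: combined caspase 3 and 7 activity read by Caspase-Glo luminescence; cells exposed to compound for 16 h before the caspase read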
Outline: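 Caspase 3/7 activation measured by Caspase-Glo 3/7 luminescence (20 min, room temperature) following 16 h exposure of mesangial cells (1000/well); AC50 from Hill-equation fit, normalized to DMSO and 100 uM tamoxifen.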

[2] = Cellular Toxicity (caspase-3) SK-N-SH (AID 661);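 also: 0% = DMSO basal and 100% = 10 µM staurosporine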
Outline: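 Caspase 3/7 activation was read by luminogenic substrate cleavage after 16 hour treatment of SK-N-SH cells. Signal was scaled between DMSO and 10 uM staurosporine, and concentration-response data were fitted with the Hill equation for AC50.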

[3] = Cellular Toxicity (caspase-3) H-4-II-E (AID 663); details: H-4-II-E rat hepatoma, scaled: DMSO 0%, 100 µM tamoxifen 100%; at 92.2 µM (top of the series);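 also: cells exposed to compound for 16 hr before readout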
Outline: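 Caspase 3/7 activation measured in H-4-II-E cells in complete culture medium after 16 hr treatment at 37 °C, using luciferase-coupled substrate readout; AC50 values come from Hill-equation fits of normalized concentration-response data.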

[4] = Cellular Toxicity (caspase-3) Hek293 (AID 664); details: HEK293 caspase-3 activation, DMSO = 0%, 100 µM tamoxifen = 100%; at 92.2 µM (top of the series);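 also: cells exposed to compound for 16 h at 37 °C before readout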
Outline: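 Concentration-response qHTS: caspase 3/7 activation measured by luminescent aminoluciferin substrate cleavage after 16 h compound exposure of Hek 293 cells. AC50 from Hill equation, with DMSO as basal and 100 uM tamoxifen as 100%.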

[5] = Cellular Toxicity (caspase-3) N2a (AID 665);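 also: compound exposure lasted 16 h at 37 °C before readout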
Outline: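 Caspase-3/7 activation measured as luminescence from Caspase-Glo reagent (1 h, room temperature) after 16 h compound exposure of mouse N2a cells. AC50 values from Hill-equation concentration-response, scaled between DMSO and 10 uM staurosporine.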

[6] = Cellular Toxicity (caspase-3) NIH 3T3 (AID 666);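 also: caspase signal read after 16 h compound exposure; 0% = DMSO basal and 100% = 100 µM tamoxifen stimulation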
Outline: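 Caspase-Glo 3/7 luminescence reported caspase activation in 1000 NIH 3T3 cells/well after 16 h compound exposure at 37 C. DMSO set basal and 100 uM tamoxifen set 100% stimulation; concentration-response modeled with the Hill equation for AC50.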

[7] = Cellular Toxicity (caspase-3) Renal Proximal Tubule (AID 667); details: Potency: caspase-3 activation;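 also: cells exposed to compound for 16 hours at 37 °C before detection; 0% = DMSO basal and 100% = 10 µM staurosporine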
Outline: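 In qHTS format, rat primary proximal tubule cells seeded at 1000 per well are exposed to compounds for 16 hours at 37 °C. An increase in Caspase-Glo 3/7 luminescence indicates caspase activation.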

[8] = target: Cytochrome P450 3A4 (Homo sapiens) (UniProt P08684); assay: qHTS Assay for Inhibitors and Substrates of Cytochrome P450 3A4 (AID 884); also: % is scaled to controls: 0 for no effect and ±100 for the full control effect; nearly all actives have a fitted effect of over 50% in size
Cytochrome P450 3A4 (Homo sapiens), sequence (P08684 whole entry, looked up): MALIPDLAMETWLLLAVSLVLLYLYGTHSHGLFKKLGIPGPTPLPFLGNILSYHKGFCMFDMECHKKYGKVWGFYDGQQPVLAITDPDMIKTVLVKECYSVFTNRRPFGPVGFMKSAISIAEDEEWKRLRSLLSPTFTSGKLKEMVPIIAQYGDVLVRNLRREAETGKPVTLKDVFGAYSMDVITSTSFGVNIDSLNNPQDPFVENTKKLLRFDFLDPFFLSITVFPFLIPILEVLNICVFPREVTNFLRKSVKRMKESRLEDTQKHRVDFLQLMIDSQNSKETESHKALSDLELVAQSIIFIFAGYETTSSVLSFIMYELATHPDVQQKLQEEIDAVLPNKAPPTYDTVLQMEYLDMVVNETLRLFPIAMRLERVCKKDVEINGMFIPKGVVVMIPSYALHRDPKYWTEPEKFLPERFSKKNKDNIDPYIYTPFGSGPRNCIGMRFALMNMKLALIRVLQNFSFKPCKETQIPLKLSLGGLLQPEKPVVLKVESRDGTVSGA
Outline: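 Luminescent readout of luciferin produced by CYP3A4 (20 nM) dealkylation of Luciferin-PPXE, 25 uM (its KM). NADPH-driven reaction ran 60 min at RT after 10 min compound preincubation; data scaled to 57 uM ketoconazole as 100% inhibition.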

[9] = Cell Viability - LYMP2-001 (AID 921);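 also: cells exposed to compound for 24 h at 37 °C; 0% = DMSO only and full inhibition = tetraoctylammonium bromide control wells; nearly all actives have a fitted effect of over 70% in size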
Outline: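 qHTS, 1536-well; lymphoblastoid cells, 24 hr compound, 37 C; ATP by CellTiter-Glo, 30 min RT; luminescence; Hill-fit AC50.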

O=C1OC(=O)c2c(Cl)c(Cl)c(Cl)c(Cl)c21
inactive: caspase-3 activation [1] -0.0678% | outcome [2] | caspase-3 activation [3] -0.63% | caspase-3 activation [4] 1.4% | outcome [5] | outcome [6] | Potency [7] | Potency [8] | Potency [9]

O=C1CCC(=O)O1
inactive: caspase-3 activation [1] 0.974% | outcome [2] | caspase-3 activation [3] 0.691% | caspase-3 activation [4] 0.163% | outcome [5] | outcome [6] | Potency [7] | Potency [8] | Potency [9]

CCOCC(=O)O
inactive: caspase-3 activation [1] 1.49% | outcome [2] | caspase-3 activation [3] 0.681% | caspase-3 activation [4] 1% | outcome [5] | outcome [6] | Potency [7] | Potency [8] | Potency [9]

c1ccc2c(c1)Oc1ccccc1S2
inactive: caspase-3 activation [1] -0.346% | outcome [2] | caspase-3 activation [3] -0.0621% | caspase-3 activation [4] -0.379% | outcome [5] | outcome [6] | Potency [7] | Potency [8] | Potency [9]

C=CCCCCCC
inactive: caspase-3 activation [1] 0.339% | outcome [2] | caspase-3 activation [3] 1.37% | caspase-3 activation [4] -0.874% | outcome [5] | outcome [6] | Potency [7] | Potency [8] | Potency [9]

COC(=O)CS
inactive: caspase-3 activation [1] -1.25% | outcome [2] | caspase-3 activation [3] 0.405% | caspase-3 activation [4] -1.02% | outcome [5] | outcome [6] | Potency [7] | Potency [8] | Potency [9]

CCC(C)(C)C(=O)O
inactive: caspase-3 activation [1] 0.0755% | outcome [2] | caspase-3 activation [3] 1.75% | caspase-3 activation [4] 1.52% | outcome [5] | outcome [6] | Potency [7] | Potency [8] | Potency [9]

CC(C)CCOC(=O)/C=C/c1ccccc1
inactive: caspase-3 activation [1] 0.297% | outcome [2] | caspase-3 activation [3] 1.34% | caspase-3 activation [4] 1.37% | outcome [5] | outcome [6] | Potency [7] | Potency [8] | Potency [9]

CC(=O)Nc1cccc(N)c1
inactive: caspase-3 activation [1] 0.0656% | outcome [2] | caspase-3 activation [3] 0.403% | caspase-3 activation [4] 0.134% | outcome [5] | outcome [6] | Potency [7] | Potency [8] | Potency [9]

CC(C)=CCC/C(C)=C/C=O
inactive: caspase-3 activation [1] 0.108% | outcome [2] | caspase-3 activation [3] 0.873% | caspase-3 activation [4] -2.02% | outcome [5] | outcome [6] | Potency [7] | Potency [8] | Potency [9]

CC(=O)c1cccc([N+](=O)[O-])c1
inactive: caspase-3 activation [1] 1.01% | outcome [2] | caspase-3 activation [3] -1.03% | caspase-3 activation [4] 2.43% | outcome [5] | outcome [6] | Potency [7] | Potency [8] | Potency [9]

Cc1ccc2oc(=O)ccc2c1
inactive: caspase-3 activation [1] -0.888% | outcome [2] | caspase-3 activation [3] 1.34% | caspase-3 activation [4] -2.33% | outcome [5] | outcome [6] | Potency [7] | Potency [8] | Potency [9]

CC(=O)Nc1ccc(N)cc1
inactive: caspase-3 activation [1] 0.253% | outcome [2] | caspase-3 activation [3] -0.322% | caspase-3 activation [4] -0.0268% | outcome [5] | outcome [6] | Potency [7] | Potency [8] | Potency [9]

CC1(N)CCC(C(C)(C)N)CC1 (configuration not stated)
inactive: caspase-3 activation [1] -0.66% | outcome [2] | caspase-3 activation [3] 0.688% | caspase-3 activation [4] -1.41% | outcome [5] | outcome [6] | Potency [7] | Potency [8] | Potency [9]

CCC(C)O (configuration not stated)
inactive: caspase-3 activation [1] 0.681% | outcome [2] | caspase-3 activation [3] 1.46% | caspase-3 activation [4] -1.23% | outcome [5] | outcome [6] | Potency [7] | Potency [8] | Potency [9]

BrC/C=C/CBr
inactive: caspase-3 activation [1] -0.978% | outcome [2] | caspase-3 activation [3] 0.954% | caspase-3 activation [4] 2.1% | outcome [5] | outcome [6] | Potency [7] | Potency [8] | Potency [9]

C=CC(=O)OCCCC
inactive: caspase-3 activation [1] 0.429% | outcome [2] | caspase-3 activation [3] -0.465% | caspase-3 activation [4] 0.453% | outcome [5] | outcome [6] | Potency [7] | Potency [8] | Potency [9]

O=C(O)/C=C/C(=O)O
inactive: caspase-3 activation [1] -0.622% | outcome [2] | caspase-3 activation [3] 1.4% | caspase-3 activation [4] -1.62% | outcome [5] | outcome [6] | Potency [7] | Potency [8] | Potency [9]

CCC(C)=O
inactive: caspase-3 activation [1] -0.0673% | outcome [2] | caspase-3 activation [3] 0.152% | caspase-3 activation [4] -2.5% | outcome [5] | outcome [6] | Potency [7] | Potency [8] | Potency [9]

CCCCOCCOCCOCCCC
inactive: caspase-3 activation [1] -0.157% | outcome [2] | caspase-3 activation [3] -0.168% | caspase-3 activation [4] -0.809% | outcome [5] | outcome [6] | Potency [7] | Potency [8] | Potency [9]

CCCCC(=O)N(C)C
inactive: caspase-3 activation [1] 0.37% | outcome [2] | caspase-3 activation [3] -1.29% | caspase-3 activation [4] 1.13% | outcome [5] | outcome [6] | Potency [7] | Potency [8] | Potency [9]

Cc1cccc2ccccc12
inactive: caspase-3 activation [1] 0.763% | outcome [2] | caspase-3 activation [3] 0.93% | caspase-3 activation [4] 0.828% | outcome [5] | outcome [6] | Potency [7] | Potency [8] | Potency [9]

COc1ccc(OC)cc1
inactive: caspase-3 activation [1] 0.503% | outcome [2] | caspase-3 activation [3] -0.441% | caspase-3 activation [4] 0.282% | outcome [5] | outcome [6] | Potency [7] | Potency [8] | Potency [9]
